Growth data for 38 compounds are collected here from PubChem BioAssay (NCI).

Several values for one entry are separate records, joined by “and”; a condition that tells them apart may be missing. Equal entries are not always repeated. About 83,000 compounds went through this panel and 20% of them were active in at least one assay; those are over-represented in the sample as a whole.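 Compound tested at a single concentration for 48 hours in 96-well plates; a percent growth value below 10 was scored as active.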 A number with no mark means an inactive call. Activity calls are given as the source filed them.

The first test has as its system OVCAR-8 ovarian. Put plainly: NCI-60 one-dose screen, 48 h (100 = growth as untreated, 0 = no growth, -100 = all killed). Conditions: 10 µM. Here is the method:
Growth inhibition of the OVCAR-8 human tumor cell line is measured as a screen for anti-cancer activity. Cells are grown in 96 well plates and exposed to the test compound for 48 hours. Compounds are tested at a single concentration, which is 10^-5 M for most compounds. The reported endpoint is percent growth (GI% or GIPRCNT), where numbers from 0 - 100% represent growth inhibition, and numbers from -100% - 0 represent cell death. For example, a value of 40 represents 60% growth inhibition. A value of 0 means no net growth occurred over the course of the experiment. A value of -40 indicates 40% of cells at the beginning of the experiment died by the end of the experiment. A value of -100 means all cells are dead at the end of the experiment.
NCI-60 Human Tumor Cell Lines Screen was performed using the standard one-dose NCI protocol, which is described in more detail at https://dtp.cancer.gov/discovery_development/nci-60/default.htm.
Compounds with GIPRCNT values below 10 were considered active. Activity score was based on GIPRCNT using the following formula: […]
Score is 0 for GIPRCNT values of 100 or above, 50 for GIPRCNT values of 0, and 100 for GIPRCNT values of -100.
For `O=C(Nc1cccc(Br)c1)Oc1cccc2cccnc12`, the growth was 102%.
For the compound `COc1ccc(-c2cscc2N)cc1`, the growth was 77.6%.

Staying with this test, now noted: 10 µM unless noted.
As for `CCN1/C(=C\c2cc[n+](CC)c3ccccc23)C=Cc2ccccc21`, the growth is 9.96% (active).
On the same count and under the same terms, the same measure for `CCOC(=O)c1c(C)[nH]c(CO)c1C`: 101%; for `O=C1OCc2cccc3cccc1c23`: 101%.
On the same count and under the same terms, the same measure for `CCC1OC(OC)C=CC1=O` (stereo not given): 117%; for `Cc1cc(N)c2ccccc2[n+]1CCCCCCCCCC[n+]1c(C)cc(N)c2ccccc21`: 26.8%.
The same measure, in the same setting: the same measure for `CCN(CC)CCOc1ccc(-c2nc3cc(Cl)ccc3s2)cc1`: 40.9%; for `COc1cc(NS(C)(=O)=O)ccc1Nc1c2ccccc2nc2ccccc12`: 28.8% and 23.2% and 27.8%.
Turning to `CCCCCCC(C)c1ccccc1O` (stereo not given) (tested in a mixture with another compound), the growth is 110%.
The same measure, in the same setting: the same measure for `Cc1ccc2nc(C[n+]3ccc4ccccc4c3)ccc2c1`: 57.8%; for `CC(=O)ON=C1C=CC(=C(C#N)c2ccccc2)C=C1`: 2.27% (active).
Take `CCCCCCCCCCCCCCCCCCOP(=O)([O-])OC1CC[N+](C)(C)CC1`: the growth was 49.6%.
With `Cc1c2ccccc2c(C)c2c1ccc1ccccc12`, the growth was 98.8%.
Still for that read-out and setting: the same measure for `O[C@H]1[C@H]2c3cc4c(cc3CN3CCC(=C[C@@H]1O)[C@H]23)OCO4`: 26.7%.
`CC(=O)C(=Cc1ccc(C=C(C(C)=O)C(C)=O)cc1)C(C)=O`: the growth was 2.83% (active).
As to `O=C1C2=C(Nc3cc([N+](=O)[O-])ccc3N2)OC1c1c2ccccc2cc2ccccc12` (stereo not given), the growth is 47.5%.
Still for that read-out and setting: the same measure for `O=C1C=CC(=O)N1C1c2ccccc2-c2ccccc21`: 99.8%; for `O=C(/C=C/c1cccc(Cl)c1)c1ccccc1`: 88.2% and 79.9%; for `CC1OC(OC2C(OC3CCC4(C)C(CCC5(C)C4CC=C4C6CC(C)(C)CCC6(CO)C(O)CC45C)C3(C)C)OC(C(=O)O)C(OC3OC(COC4OC(CO)C(O)C(O)C4O)C(O)C(O)C3O)C2O)C(O)C(O)C1O` (stereo not given): -51.8% (active).
The same measure, in the same setting: the same measure for `CCCCCCCCCCCCCCCCOP(=O)([O-])OCC[N+](C)(C)C`: 59.6%; for `COc1ccccc1OC(=O)Oc1ccccc1OC`: 103% and 112%.
As for `O=Nc1ccccc1N=O`, the growth was 89.4%.
Still for that read-out and setting: the same measure for `Nc1nc(N)c2nc(CNc3ccc(C(=O)NC(CCC(=O)O)C(=O)O)cc3)cnc2n1` (stereo not given): 31.7% and 34.9%; for `CCOc1ccc(-c2nc3ccc(-c4nc5ccc(N6CCN(C)CC6)cc5[nH]4)cc3[nH]2)cc1`: -38.2% (active).
Same read-out and setting: the same measure for `CC1(C)CC([P+](c2ccccc2)(c2ccccc2)c2ccccc2)=NN1`: 32.3%; for `CCOC(=O)/C=C/c1ccc([N+](=O)[O-])o1`: 11.4%.
The same measure, in the same setting: the same measure for `O=C(Nc1cccc(Br)c1)Oc1ccc(Cl)c2cccnc12`: 16% [100 µM].
For `COC(=O)[C@@]12OC[C@]34[C@H]([C@@H](O)[C@@H]1O)[C@@]1(C)[C@H](O)C(=O)C=C(C)[C@@H]1C[C@H]3OC(=O)C(OC(C)=O)[C@@H]24` (stereo not given in full), the growth is -18.6% (active).
Turning to `N#Cc1ccc([N+](=O)[O-])o1`, the growth is 89.9%.
Still for that read-out and setting: the same measure for `O=C1c2ccccc2C(=O)N1c1ccccc1`: 98.6%.
Same read-out and setting: the same measure for `Oc1c(Br)c(Br)c(O)c(Br)c1Br`: 102%.
Still for that read-out and setting: the same measure for `Cc1ccc2nc(-[n+]3cc4ccccc4cc3C)ccc2c1`: 33.6%.
For `CNC(=O)N/N=C/c1ccc([N+](=O)[O-])o1`, the growth was 96.5%.
In the case of `CN(C)c1ccc(/C=N/N=C(\C#N)[S][Sn]([Cl])([c]2ccccc2)[c]2ccccc2)cc1`, the growth was 60.6%.
Take `Cn1c2c(c3ccccc31)CCN1C[C@@H]3CCCC[C@H]3C[C@@H]21`: the growth was 20.2%.
On the same count and under the same terms, the same measure for `CCCCCCCCCCCCCCNCc1ccccc1`: 87%; for `O=C1NC(=O)/C(=C/C=C/c2ccccc2)S1`: 43.1%.

The same test, now with this note: 100 µM.
For `O=C(Nc1cccc(Br)c1)Oc1cccc2cccnc12`, the growth is 11%.
The same measure, in the same setting: the same measure for `COc1ccc(-c2cscc2N)cc1`: 48.9%.
